Consider nine molecules from ChEMBL document CHEMBL3988442, “University of Dundee, Small-Polar-MMV Screening Library” (2021).

For part of these data: Entries with a potency or affinity are not part of this list.

What all share (design): scale not given: direction of the effect not stated beside the values
The target of assay [1] is Protein translocase subunit SecA (Escherichia coli (strain K12)) (UniProt P10408). Description: Assay to Identify E. coli SecA ATPase Inhibitors. The assay is classed as functional. As to conditions: 30 µM.
Protein translocase subunit SecA (Escherichia coli (strain K12)), sequence (P10408 whole entry): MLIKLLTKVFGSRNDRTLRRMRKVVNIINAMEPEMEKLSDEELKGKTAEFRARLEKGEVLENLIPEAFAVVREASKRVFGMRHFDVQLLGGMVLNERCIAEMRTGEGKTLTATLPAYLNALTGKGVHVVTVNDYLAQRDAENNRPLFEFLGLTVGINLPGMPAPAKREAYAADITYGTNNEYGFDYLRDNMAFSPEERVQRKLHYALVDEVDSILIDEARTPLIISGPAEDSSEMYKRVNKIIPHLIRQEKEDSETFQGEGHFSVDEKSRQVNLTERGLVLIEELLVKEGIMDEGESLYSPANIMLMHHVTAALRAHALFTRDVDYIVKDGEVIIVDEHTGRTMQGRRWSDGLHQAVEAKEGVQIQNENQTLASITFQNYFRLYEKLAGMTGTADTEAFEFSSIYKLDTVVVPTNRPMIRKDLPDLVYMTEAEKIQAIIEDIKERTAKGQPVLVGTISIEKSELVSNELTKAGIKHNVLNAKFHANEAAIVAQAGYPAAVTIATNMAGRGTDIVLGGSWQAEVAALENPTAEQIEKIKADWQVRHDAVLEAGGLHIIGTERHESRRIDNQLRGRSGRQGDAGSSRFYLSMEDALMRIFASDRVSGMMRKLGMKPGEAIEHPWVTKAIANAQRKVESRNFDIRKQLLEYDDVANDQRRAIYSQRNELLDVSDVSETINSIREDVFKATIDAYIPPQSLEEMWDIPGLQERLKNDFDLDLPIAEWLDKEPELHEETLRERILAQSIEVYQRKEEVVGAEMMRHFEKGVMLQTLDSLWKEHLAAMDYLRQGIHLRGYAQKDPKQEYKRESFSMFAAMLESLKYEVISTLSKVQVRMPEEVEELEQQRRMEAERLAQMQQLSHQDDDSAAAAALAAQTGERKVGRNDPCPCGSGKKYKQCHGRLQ
The target of assay [2] is T1, Ubiquitin-activating enzyme e1, putative (Leishmania donovani (strain BPK282A1)) (UniProt E9BSI1).
T1 sequence (whole entry): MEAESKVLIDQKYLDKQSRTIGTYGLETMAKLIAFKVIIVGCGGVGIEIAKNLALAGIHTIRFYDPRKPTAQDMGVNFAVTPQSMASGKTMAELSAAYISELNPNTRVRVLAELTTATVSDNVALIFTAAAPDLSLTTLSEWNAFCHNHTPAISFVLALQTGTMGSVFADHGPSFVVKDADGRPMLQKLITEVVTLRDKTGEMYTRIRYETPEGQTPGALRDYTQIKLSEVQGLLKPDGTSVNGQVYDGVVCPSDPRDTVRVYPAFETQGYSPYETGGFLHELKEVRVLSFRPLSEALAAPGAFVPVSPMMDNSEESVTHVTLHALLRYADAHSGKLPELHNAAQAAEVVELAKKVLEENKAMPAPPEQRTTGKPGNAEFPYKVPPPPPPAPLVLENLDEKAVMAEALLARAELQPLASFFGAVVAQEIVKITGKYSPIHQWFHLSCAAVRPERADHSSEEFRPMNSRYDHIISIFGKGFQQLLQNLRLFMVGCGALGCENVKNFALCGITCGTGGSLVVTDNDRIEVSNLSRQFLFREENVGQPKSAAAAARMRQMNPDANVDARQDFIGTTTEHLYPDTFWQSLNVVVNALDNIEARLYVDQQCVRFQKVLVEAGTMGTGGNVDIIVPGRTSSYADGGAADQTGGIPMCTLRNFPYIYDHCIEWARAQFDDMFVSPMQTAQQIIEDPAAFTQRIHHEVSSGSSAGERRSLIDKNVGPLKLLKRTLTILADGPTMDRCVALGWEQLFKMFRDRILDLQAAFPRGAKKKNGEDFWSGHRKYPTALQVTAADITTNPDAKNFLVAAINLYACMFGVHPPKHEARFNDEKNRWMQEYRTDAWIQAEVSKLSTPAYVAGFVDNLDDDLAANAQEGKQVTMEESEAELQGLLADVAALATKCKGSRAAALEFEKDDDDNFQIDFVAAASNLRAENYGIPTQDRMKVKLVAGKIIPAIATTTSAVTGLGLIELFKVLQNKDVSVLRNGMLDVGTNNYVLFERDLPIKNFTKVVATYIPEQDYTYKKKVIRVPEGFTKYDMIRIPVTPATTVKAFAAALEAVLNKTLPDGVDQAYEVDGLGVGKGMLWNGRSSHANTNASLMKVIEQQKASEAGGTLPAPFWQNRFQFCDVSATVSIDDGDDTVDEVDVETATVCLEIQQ
Nature of the assay: Leishmania donovani Ubiquitin Activating Enzyme (LdE1). The assay is classed as functional. As to conditions: 30 µM.

The target in assay [3] is AMP-activated protein kinase, AMPK (Homo sapiens) (UniProt P54646+O43741+P54619+Q9UGJ0+Q9Y478+Q13131+Q9UGI9). Description: AMP-dependent Kinase enzyme assay. An in vitro enzyme assay that detects ADP turnover that is directly proportional to AMPK activity. This uses naive AMPK that is activated during the assay with MK-8722. It is filed as functional. As to conditions: 30 µM.

The target in assay [4] is Sialic acid-binding Ig-like lectin 9 (Homo sapiens) (UniProt Q9Y336). Nature of the assay: Hs-Siglec9 ALPHAscreen SOP 20170721. The note with it: 10 µM. On the technique in general: Alpha assays give light when donor and acceptor beads are brought close together.
Sialic acid-binding Ig-like lectin 9 (Homo sapiens), sequence (Q9Y336 whole entry): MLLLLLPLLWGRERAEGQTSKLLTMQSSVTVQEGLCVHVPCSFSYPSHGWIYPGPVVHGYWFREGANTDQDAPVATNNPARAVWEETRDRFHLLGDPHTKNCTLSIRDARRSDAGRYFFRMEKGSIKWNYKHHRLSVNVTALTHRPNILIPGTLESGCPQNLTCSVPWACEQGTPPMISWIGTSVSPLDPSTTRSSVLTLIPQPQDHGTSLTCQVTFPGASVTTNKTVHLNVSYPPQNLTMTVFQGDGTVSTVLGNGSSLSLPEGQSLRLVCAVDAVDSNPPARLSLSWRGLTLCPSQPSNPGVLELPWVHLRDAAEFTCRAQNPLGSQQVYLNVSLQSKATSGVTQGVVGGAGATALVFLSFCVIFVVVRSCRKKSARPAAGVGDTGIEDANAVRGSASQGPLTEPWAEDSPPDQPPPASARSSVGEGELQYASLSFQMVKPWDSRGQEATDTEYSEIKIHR
The test system of another assay is Trypanosoma cruzi. Description: Trypanosoma cruzi phosphomannomutase and mannose-1-phosphate guanylyltransferase assay. It is filed as functional. As to conditions: 10 µM.
The target in assay [5] is T2, Arginase-2, mitochondrial (Homo sapiens) (UniProt P78540).
T2 sequence (whole entry): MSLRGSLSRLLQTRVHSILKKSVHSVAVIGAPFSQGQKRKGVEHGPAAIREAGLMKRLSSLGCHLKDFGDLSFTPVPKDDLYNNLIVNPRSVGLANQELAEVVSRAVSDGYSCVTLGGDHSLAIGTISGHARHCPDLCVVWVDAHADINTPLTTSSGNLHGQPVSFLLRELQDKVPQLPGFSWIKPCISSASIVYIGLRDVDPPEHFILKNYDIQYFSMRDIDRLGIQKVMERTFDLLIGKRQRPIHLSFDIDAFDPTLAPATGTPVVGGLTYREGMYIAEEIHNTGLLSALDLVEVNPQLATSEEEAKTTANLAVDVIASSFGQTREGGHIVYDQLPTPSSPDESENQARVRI
Nature of the assay: in vitro enzyme assay to detect the production of urea directly proportional to the activity of Arginase II. Note: in the data most compounds retested in dose-response had high values. The assay is classed as functional. As to conditions: 33.3 µM.

Assay [6] concerns the target T3, Proteasome subunit beta (Trypanosoma cruzi) (UniProt O96673).
T3 sequence (whole entry): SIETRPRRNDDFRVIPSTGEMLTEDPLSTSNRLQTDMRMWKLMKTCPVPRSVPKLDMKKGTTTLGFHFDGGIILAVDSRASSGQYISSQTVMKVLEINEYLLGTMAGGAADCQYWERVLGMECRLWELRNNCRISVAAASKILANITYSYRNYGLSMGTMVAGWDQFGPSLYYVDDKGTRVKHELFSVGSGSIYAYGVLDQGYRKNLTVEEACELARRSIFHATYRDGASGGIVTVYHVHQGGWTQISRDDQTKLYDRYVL
Nature of the assay: Trypanosoma cruzi proteasome chymotrypsin-like activity (TcProtChymo) assay. Note: in the data most compounds retested in dose-response had high values. The assay is classed as functional. As to conditions: 9.37 µM.

The species named for another assay is Homo sapiens. Nature of the assay: To identify inhibition of the IFN signalling (Jak-Stat) pathway via expression of an eGFP reporter gene under the control of an IFN-stimulated response element (ISRE) containing MxA promoter. It is filed as functional. The note with it: 30 µM. In general terms: A reporter such as luciferase makes a cellular process visible.

Assay [7] has as its target T4, Tyrosyl-tRNA synthetase, putative (Trypanosoma cruzi (strain CL Brener)) (UniProt Q4DSP6).
T4 sequence (whole entry): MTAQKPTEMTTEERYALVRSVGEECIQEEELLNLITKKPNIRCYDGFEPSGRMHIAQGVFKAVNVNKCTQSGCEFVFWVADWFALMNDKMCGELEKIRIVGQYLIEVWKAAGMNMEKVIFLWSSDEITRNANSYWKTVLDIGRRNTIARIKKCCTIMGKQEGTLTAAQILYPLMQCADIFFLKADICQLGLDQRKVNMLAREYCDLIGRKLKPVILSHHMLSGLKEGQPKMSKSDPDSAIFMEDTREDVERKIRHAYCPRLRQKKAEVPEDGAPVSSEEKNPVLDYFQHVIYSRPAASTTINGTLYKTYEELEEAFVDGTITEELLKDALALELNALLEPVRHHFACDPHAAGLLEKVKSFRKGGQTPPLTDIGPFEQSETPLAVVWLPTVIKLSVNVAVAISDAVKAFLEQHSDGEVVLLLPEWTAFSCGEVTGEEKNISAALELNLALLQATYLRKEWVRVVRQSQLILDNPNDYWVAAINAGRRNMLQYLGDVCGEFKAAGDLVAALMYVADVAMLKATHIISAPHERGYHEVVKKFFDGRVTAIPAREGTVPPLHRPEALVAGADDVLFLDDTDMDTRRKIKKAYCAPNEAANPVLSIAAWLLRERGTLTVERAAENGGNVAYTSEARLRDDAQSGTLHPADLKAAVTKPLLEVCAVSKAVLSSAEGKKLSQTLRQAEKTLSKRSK
Nature of the assay: Trypanosoma cruzi tyrosyl tRNA synthetase (TcYRS) _High Tyrosine SOP. Note: in the data most compounds retested in dose-response had high values. As to conditions: 30 µM. The assay is classed as functional.

Assay [8] addresses T4, Tyrosyl-tRNA synthetase, putative (Trypanosoma cruzi (strain CL Brener)). Nature of the assay: Trypanosoma cruzi tyrosyl tRNA synthetase (TcYRS) SOP. It is filed as functional. As to conditions: 30 µM.
The target in assay [9] is Chromo domain-containing protein 1 (Saccharomyces cerevisiae (strain ATCC 204508 / S288c) (Baker's yeast)) (UniProt P32657). Nature of the assay: ScCHD-1 Enzyme Inhibition Assay. Note: in the data most compounds retested in dose-response had high values. The note with it: 30 µM. The assay is classed as functional.
Chromo domain-containing protein 1 (Saccharomyces cerevisiae (strain ATCC 204508 / S288c) (Baker's yeast)), sequence (P32657 whole entry, the tested form may be a part): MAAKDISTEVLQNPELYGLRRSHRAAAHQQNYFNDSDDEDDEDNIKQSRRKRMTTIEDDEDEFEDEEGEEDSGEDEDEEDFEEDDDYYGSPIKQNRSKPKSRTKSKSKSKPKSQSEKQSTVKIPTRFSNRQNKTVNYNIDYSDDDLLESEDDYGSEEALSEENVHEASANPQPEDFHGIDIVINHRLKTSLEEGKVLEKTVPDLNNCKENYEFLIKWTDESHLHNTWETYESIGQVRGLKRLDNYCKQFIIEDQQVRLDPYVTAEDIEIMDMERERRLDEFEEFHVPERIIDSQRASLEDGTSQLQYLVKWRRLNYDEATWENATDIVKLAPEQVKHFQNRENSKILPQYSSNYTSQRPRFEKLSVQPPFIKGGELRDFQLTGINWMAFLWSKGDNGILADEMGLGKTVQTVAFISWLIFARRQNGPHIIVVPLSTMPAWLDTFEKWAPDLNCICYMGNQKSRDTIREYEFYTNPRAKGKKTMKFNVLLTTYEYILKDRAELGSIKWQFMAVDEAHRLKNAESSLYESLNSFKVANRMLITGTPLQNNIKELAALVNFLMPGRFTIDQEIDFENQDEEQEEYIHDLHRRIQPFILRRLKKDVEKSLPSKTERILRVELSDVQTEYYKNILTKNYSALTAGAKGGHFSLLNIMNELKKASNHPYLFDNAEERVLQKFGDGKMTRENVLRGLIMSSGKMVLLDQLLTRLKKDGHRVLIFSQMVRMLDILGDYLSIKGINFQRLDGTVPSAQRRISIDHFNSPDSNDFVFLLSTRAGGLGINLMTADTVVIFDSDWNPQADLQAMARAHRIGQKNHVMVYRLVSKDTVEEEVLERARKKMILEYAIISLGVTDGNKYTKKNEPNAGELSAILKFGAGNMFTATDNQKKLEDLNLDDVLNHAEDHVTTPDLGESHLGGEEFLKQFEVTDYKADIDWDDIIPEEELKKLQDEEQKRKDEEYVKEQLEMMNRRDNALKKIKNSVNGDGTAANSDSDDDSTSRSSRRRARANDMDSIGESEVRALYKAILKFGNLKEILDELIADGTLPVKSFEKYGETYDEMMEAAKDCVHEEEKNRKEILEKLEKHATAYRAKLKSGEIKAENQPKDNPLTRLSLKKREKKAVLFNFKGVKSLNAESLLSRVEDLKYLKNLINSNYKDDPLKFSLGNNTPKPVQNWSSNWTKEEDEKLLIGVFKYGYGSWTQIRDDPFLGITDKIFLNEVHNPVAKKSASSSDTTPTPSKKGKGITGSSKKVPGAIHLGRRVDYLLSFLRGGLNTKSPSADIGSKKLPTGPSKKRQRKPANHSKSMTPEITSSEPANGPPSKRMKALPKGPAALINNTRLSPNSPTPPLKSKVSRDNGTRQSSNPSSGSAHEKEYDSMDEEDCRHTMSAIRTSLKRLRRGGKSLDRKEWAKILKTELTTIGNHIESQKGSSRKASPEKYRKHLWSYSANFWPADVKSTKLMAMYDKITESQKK

With `O=c1cc(CN2CCCC(CCc3c(F)cccc3F)C2)[nH]c(=O)[nH]1` (centres undefined), the Percent Effect was 1.76% in assay [1]; 10.8% in assay [2]; -7.22% in [3]; 1.61% in assay [4]; 4.25% in the assay with Trypanosoma cruzi; 14.3% in assay [5]. Moreover, the Percent Effect was 16.7% in assay [6]; 25% in the assay filed under Homo sapiens; 10.1% in assay [7]; 19.5% in assay [8]; -4.32% in assay [9].

For `CSC(C)(C)CNC(=O)NCCC1CCN(C)CC1`, the Percent Effect in assay [1] is -2.34%; in assay [2] it was 2.67%; in assay [3], -5.7%; in assay [4], -5.29%; with Trypanosoma cruzi it was 0.487%; in [5] it was -1.56%. Further, the Percent Effect in assay [6] stood at 2.96%; in the assay listed under Homo sapiens, 11.5%; in [7], 1.64%; in assay [8], 6.17%; in [9], 1.16%.

Regarding `CC(NC(=O)CCOc1ccccc1Cl)c1nnc2n1CCC2` (centres undefined), the Percent Effect was -2.36% in assay [1]; 10.8% in [2]; -3.16% in assay [3]; -0.604% in assay [4]; 6.51% in the assay on Trypanosoma cruzi; -2% in assay [5]. The Percent Effect in [6] was 5.77%; in the assay filed under Homo sapiens it was 6.7%; in assay [7], 5.42%; in assay [8], 16.1%; in [9] it was -6.83%.

As for `CCc1cc(NCc2ccccc2CN2CCCC2)n2ncnc2n1`, the Percent Effect in assay [1] is -5.91%; in assay [2] it was 0%; in assay [3], -0.284%; in assay [4], -9.79%; with Trypanosoma cruzi it was -4.38%; in assay [5] it was 5.92%. For the same molecule, the Percent Effect in assay [6] is 17.4%; in the assay listed under Homo sapiens, -22.7%; in assay [7], 3.19%; in assay [8], -2.6%; in assay [9], -5.77%.

As to `CCN(Cc1ccco1)C(=O)NCc1nnc2n1CCC2`, the Percent Effect in assay [1] is -1.4%; in [2] it was 10.8%; in assay [3], -2.71%; in [4], 1.38%; in the assay with Trypanosoma cruzi, -1.35%; in [5], 3.81%. The Percent Effect in assay [6] was 20.5%; in the assay filed under Homo sapiens, 0.671%; in [7], 6.88%; in assay [8], 14.6%; in assay [9], -1.97%.

With `O=C(NC1CCCC1)[C@@H]1CN(Cc2nccs2)C[C@H]2OCC[C@H]21`, the Percent Effect in [1] was -5.51%; in assay [2], 2.67%; in assay [3], -3.12%; in [4] it was -3.59%; in the assay with Trypanosoma cruzi, -1.77%; in assay [5], 1.63%. Further, the Percent Effect in [6] was -3.26%; in the assay listed under Homo sapiens, 21.4%; in assay [7], 3.19%; in assay [8] it was -3.85%; in [9], 7.18%.

For the molecule `Cc1cc(-c2cnc(N3CCN(C)CC3)nc2-c2ccc(C)s2)on1`, the Percent Effect is -2.21% in [1]; -1.35% in assay [2]; 10.6% in assay [3]; 0.731% in [4]; -4.15% with Trypanosoma cruzi; 2.09% in [5]. The Percent Effect was 2.81% in assay [6]; -1.59% in the assay listed under Homo sapiens; 1.07% in assay [7]; 6.49% in assay [8]; -16.5% in assay [9].

Regarding `CN1CC(=O)N(c2ccccc2)CC12CCN(Cc1cccnc1)C2` (centres undefined), the Percent Effect in assay [1] was -2.77%; in [2], 0%; in assay [3], 0.129%; in [4] it was 2.38%; with Trypanosoma cruzi, -0.397%; in assay [5] it was 2%. The Percent Effect in [6] was 5.74%; in the assay listed under Homo sapiens it was 3.56%; in assay [7], 4.17%; in assay [8], 1.24%; in assay [9], 5.73%.

As for `O=C(c1c[nH]c(=O)c(Cl)c1)N1C[C@@H]2CC[C@H](C1)N(Cc1ccccc1)C2`, the Percent Effect in assay [1] was -3.94%; in assay [2], 5.48%; in [3], 12.1%; in assay [4], 13.9%; in the assay on Trypanosoma cruzi it was 2.58%; in [5] it was -8.78%. Besides, the Percent Effect in assay [6] was 15.2%; in the assay filed under Homo sapiens, 9.64%; in assay [7], 2.08%; in assay [8], 11.1%; in assay [9], -3.03%.
